From PubChem BioAssay
Values joined by “and” are separate entries in the source; they are usually repeats but may differ in a detail not shown here. Equal entries are not always repeated. Active and inactive are the calls of the source.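 The calls were made as follows, unless noted: active = z-score of at least 1.8 in each of two replicates, scored against plate mean and spread of sample wells; inactive = the rest.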

Assays:
[1] = system: Aerobactin synthetase IucA (Klebsiella pneumoniae); assay: inhibition of K. pneumoniae IucA enzyme – biochemical, Tocris library, absorbance (AID 1345561; call rule not given here;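 also: 100% = enzyme without compound and 0% = no enzyme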); details: purified IucA enzyme assay, absorbance (OD) read-out; stronger effect = lower value;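 tested at 8 µM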
[2] = viability loss with induced miR-34 in A549 – imaging, A549 dox-inducible miR-34, nuclei and caspase counts, primary screen (AID 1347080;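 active = compounds whose cell count with miR-34 switched on is under 0.7 times the count with it off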); details: A549 miR-34 inducible, Hoechst nuclei count, 48 h
[3] = galactose survival enhancers in mitochondrial complex I cybrids – cell-based, galactose medium, ATP luminescence, primary screen (AID 1645843); details: complex I mutant cybrid cells, 72 h, stronger effect = higher value;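 also: positive z means more ATP and so rescue of galactose-driven cybrid death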
[4] = P. berghei load reduction in hepatocytes – cell-based, HepG2, luciferase luminescence, HepG2 viability, primary screen (AID 624349; in the data active = parasite load remaining mostly below about 12%, no sharp cut-off; inactive = mostly above about 10%;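 also: 100% = mean of DMSO negative control wells on the same plate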); details: P. berghei liver stage in HepG2, luciferase luminescence, concentration not given here; parasite load remaining: stronger effect = lower value; viability: measured here: HepG2 viability without parasites
[5] = stronger effect = lower value, cell number ratio, induced over uninduced
[6] = measured here: relative caspase fold change +Dox/-Dox
[7] = measured here: total cells with miR-34 induction, stronger effect = lower value
[8] = measured here: total cells without miR-34 induction

Row | Compound | remaining activity [1] | fold change [2, 5] | fold change [2, 6] | cell count [2, 7] | cell count [2, 8] | z-score [3] | parasite load remaining [4] | viability [4] [%]
1 | COC(=O)c1c(-c2cc(OC)c(OC)c(OC)c2)c2ccnc(OCc3ncccn3)c2c(=O)n1Cc1ccnc(C)c1 | 117% (inactive) | 0.972 (inactive) | 0.845 | 8000 | 8240 | -0.06 (inactive) |  | 
2 | C#CCN1C(C)=C(C(=O)OC)C(c2cccc([N+](=O)[O-])c2)C(C(=O)OCC)=C1C (centres undefined) | 122% (inactive) | 0.951 (inactive) | 0.816 | 7120 | 7490 | -0.3 (inactive) |  | 
3 | CCN(CC)CCCCN1c2ccccc2Oc2ccc(Cl)cc21 | 88.2% (inactive) | 1.24 (inactive) | 0.706 | 276 | 224 | -0.7 (inactive) | 45.6% (inactive) | 112
4 | c1ccc2oc(C3=NCCN3)cc2c1 | 116% (inactive) | 0.904 (inactive) | 1.14 | 8470 | 9370 | 0.405 (inactive) |  | 
5 | O=c1cc(N2CCOCC2)nc2c3ccccc3ccn12 | 126% (inactive) | 0.935 (inactive) | 1.52 | 8560 | 9160 | 1.56 (inactive) | 31.9% (inactive) | 94.8
6 | O=C(O)CC/C=C\C[C@@H]1CO[C@H](c2ccccc2Cl)O[C@@H]1c1ccccc1O | 75.4% (inactive) | 0.977 (inactive) | 0.805 | 8270 | 8470 | 6.17 (active) |  | 
7 | N#C/C(=C\c1ccc(O)c(O)c1)C(=O)Nc1ccccc1 | 117% (inactive) | 1.02 (inactive) and 0.911 (inactive) | 0.933 and 1.77 | 7050 and 7400 | 6920 and 8120 | -1.14 (inactive) and -0.745 (inactive) |  | 
8 | CCCCCCNC(=O)Nc1ccc(S(=O)(=O)Nc2ccc(CCNC[C@H](O)COc3ccc(O)cc3)cc2)cc1 | 94.3% (inactive) | 0.938 (inactive) | 1.32 | 8320 | 8870 | -0.435 (inactive) |  | 
9 | COc1ccc2[nH]c(I)c(CCNC(C)=O)c2c1 | 98.4% (inactive) | 0.928 (inactive) | 0.922 | 8770 | 9460 | 0.09 (inactive) |  | 
10 | CC(=O)NCCc1c(Cc2ccccc2)[nH]c2ccccc12 | 105% (inactive) | 1.03 (inactive) | 0.867 | 7430 | 7230 | 0.025 (inactive) |  | 
